Measurements published in PubChem BioAssay.
Results filed as inconclusive are left out. The source made the active and inactive calls.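 The calls were made as follows, unless noted: active = percent response above a set limit, the screen-wide mean plus 3 SD (cut at about 130% in these data); inactive = the rest.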

Tests used:
[1] = rapamycin-like changes in RPL19A-GFP expression – cell-based, S. cerevisiae, multiplex flow cytometry, primary screen (AID 1862; in the data active = percent of DMSO control GFP below about 86%;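 also: lower values mimic rapamycin by blocking the RPL19A rise seen in DMSO cells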); settings: S. cerevisiae RPL19A-GFP strain, flow cytometry fluorescence, 3 h; at 10 µM; stronger effect = lower value
[2] = TOR pathway GLN3 branch reporter MEP2-GFP changes – S. cerevisiae, multiplex flow cytometry, primary screen (AID 1867;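 active = GFP response, as percent of the DMSO control, above the screen-wide mean plus 3 SD, about 139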;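 also: median GFP channel fluorescence of barcode-gated MEP2-GFP cells measured by flow cytometry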); settings: S. cerevisiae MEP2-GFP strain, 3 h, at 10 µM, stronger effect = higher value, 100% means same as DMSO wells
[3] = TOR pathway RTG branch CIT2 reporter changes – S. cerevisiae, GFP fusion, multiplex flow cytometry, primary screen (AID 1870);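 also: barcoded CIT2-GFP strain pooled with four other GFP strains with rapamycin as positive control; median GFP fluorescence per well over plate mean of DMSO wells so 100% = DMSO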; settings: S. cerevisiae CIT2-GFP expression, 3 h, at 10 µM, stronger effect = higher value
[4] = TOR pathway LAP4-GFP level changes – S. cerevisiae, multiplex flow cytometry, primary screen (AID 1873;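 active = GFP signal, as percent of the solvent control, above the screen mean plus 3 SD, about 149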); settings: S. cerevisiae LAP4-GFP expression, 3 h, at 10 µM, stronger effect = higher value
[5] = yeast AGP1-GFP level changes, GLN3 branch – cell-based, multiplex flow cytometry, S. cerevisiae, primary screen (AID 1887;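 active = GFP signal above the screen-wide mean plus 3 SD, that is over about 124.5% of the solvent control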;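 also: AGP1-GFP fusion strain of S. cerevisiae within a five-strain barcoded multiplex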); settings: 3 h, at 10 µM, stronger effect = higher value
[6] = reduced mouse 2C T cell binding to pMHC/ICAM-1 vesicles – MLPCN validation set, flow cytometry, LFA-1/ICAM-1 modulator project, pilot screen (AID 2523;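 active = response below a set limit, under 55% cells CD8-positive and vesicle-bound, and CD8 cells' 90th-percentile brightness under 279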;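 as to vesicle binding response: mean PE anti-B7-1 fluorescence of CD8+ cells relative to row control; 100% = QL9-loaded vesicles with DMSO vehicle in the same plate row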); settings: 2C mouse CD8+ T cells, at 7 µM, stronger effect = lower value; double positive events: measured here: CD8+/vesicle+ event percentage
[7] = biological target: Integrin beta-1 (Homo sapiens) + Integrin alpha-4 (Homo sapiens) (UniProt P13612+P05556); experiment: alpha4beta1 integrin LIBS antibody binding reduction – U937 cells, HUTS-21 mAb, flow cytometry, validation set, VLA-4 allosteric modulator project, pilot screen (AID 2674;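 active = inhibition above 50%, about 3 SD of the validation set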;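 also: antibody binding induced by the VLA-4 ligand LDV present at three times its Kd; 0% = LDV ligand with antibody and no compound and 100% = antibody without LDV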); settings: HUTS-21 LIBS mAb binding, at 6.7 µM, stronger effect = higher value, binding induced by LDV ligand
Sequence of Integrin beta-1 (Homo sapiens) + Integrin alpha-4 (Homo sapiens) (P05556 whole entry, looked up): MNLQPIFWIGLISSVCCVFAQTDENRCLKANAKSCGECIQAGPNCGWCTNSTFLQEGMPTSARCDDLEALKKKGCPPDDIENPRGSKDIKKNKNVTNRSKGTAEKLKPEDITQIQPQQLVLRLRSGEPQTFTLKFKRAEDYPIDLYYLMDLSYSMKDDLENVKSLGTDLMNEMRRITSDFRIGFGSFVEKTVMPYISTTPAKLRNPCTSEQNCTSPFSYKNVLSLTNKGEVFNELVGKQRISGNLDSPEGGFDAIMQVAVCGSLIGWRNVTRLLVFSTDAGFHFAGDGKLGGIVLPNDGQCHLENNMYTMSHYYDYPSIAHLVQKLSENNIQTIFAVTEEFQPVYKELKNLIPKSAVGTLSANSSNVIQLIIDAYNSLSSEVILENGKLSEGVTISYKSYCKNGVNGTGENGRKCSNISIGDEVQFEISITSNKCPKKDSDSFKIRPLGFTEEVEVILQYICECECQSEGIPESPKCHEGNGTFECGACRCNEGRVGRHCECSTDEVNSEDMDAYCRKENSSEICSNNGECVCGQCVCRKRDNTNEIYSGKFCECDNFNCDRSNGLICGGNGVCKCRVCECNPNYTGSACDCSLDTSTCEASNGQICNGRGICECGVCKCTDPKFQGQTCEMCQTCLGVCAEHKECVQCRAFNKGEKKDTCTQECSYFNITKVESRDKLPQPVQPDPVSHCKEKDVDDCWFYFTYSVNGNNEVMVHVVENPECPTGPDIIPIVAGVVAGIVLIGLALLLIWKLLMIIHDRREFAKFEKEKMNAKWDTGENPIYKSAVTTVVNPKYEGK
Sequence of Integrin beta-1 (Homo sapiens) + Integrin alpha-4 (Homo sapiens) (P13612 whole entry, looked up): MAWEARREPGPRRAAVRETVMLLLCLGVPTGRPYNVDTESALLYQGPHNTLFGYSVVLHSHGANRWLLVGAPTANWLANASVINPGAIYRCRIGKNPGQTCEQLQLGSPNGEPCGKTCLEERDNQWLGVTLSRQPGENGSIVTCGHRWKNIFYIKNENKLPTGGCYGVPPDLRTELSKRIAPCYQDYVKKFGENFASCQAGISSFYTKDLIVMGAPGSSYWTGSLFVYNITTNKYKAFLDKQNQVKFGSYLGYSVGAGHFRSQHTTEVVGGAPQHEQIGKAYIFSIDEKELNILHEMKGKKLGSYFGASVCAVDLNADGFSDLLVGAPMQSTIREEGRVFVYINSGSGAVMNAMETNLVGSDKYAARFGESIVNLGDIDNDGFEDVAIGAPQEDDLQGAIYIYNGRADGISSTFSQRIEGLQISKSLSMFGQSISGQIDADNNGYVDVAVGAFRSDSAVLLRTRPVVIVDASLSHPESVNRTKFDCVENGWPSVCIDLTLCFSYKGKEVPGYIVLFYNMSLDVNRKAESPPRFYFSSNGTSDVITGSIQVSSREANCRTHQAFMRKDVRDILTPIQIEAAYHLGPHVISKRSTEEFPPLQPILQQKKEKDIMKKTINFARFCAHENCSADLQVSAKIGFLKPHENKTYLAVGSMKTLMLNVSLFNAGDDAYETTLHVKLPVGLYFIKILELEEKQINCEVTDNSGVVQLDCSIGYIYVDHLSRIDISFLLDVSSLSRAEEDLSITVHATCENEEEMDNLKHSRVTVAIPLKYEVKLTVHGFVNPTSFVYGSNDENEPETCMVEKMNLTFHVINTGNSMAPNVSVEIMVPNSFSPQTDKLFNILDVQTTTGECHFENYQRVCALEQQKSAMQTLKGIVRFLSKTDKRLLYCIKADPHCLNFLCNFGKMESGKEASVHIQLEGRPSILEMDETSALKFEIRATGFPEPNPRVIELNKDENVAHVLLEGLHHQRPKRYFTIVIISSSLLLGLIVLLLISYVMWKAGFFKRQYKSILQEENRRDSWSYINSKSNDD

[8] = calorie-restriction mimetic ROS inhibitors, yeast – validation compound set, pilot screen (AID 2706;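 active = superoxide response below 65% of plate, a cut near 3 SD across the whole screen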;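 also: yeast exposed to compound for one week at 30 degrees C before staining; 100% = mean of all compound wells on the same plate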); settings: S. cerevisiae aging, superoxide DHE fluorescence; at 10 µM; stronger effect = lower value
[9] = biological target: Beta-adrenergic receptor kinase 1 (Homo sapiens) (UniProt P25098); experiment: GRK2 binders displacing RNA aptamer, biochemical, validation, human GRK2, bead flow cytometry (AID 488806;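 active = aptamer binding inhibition above 30%, about 3 SD of noise from non-fluorescent compounds; inactive = inhibition at or below 30%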); settings: bead-bound GRK2, FAM-aptamer displacement, at 10 µM, stronger effect = higher value
Sequence of Beta-adrenergic receptor kinase 1 (Homo sapiens) (P25098 whole entry, looked up): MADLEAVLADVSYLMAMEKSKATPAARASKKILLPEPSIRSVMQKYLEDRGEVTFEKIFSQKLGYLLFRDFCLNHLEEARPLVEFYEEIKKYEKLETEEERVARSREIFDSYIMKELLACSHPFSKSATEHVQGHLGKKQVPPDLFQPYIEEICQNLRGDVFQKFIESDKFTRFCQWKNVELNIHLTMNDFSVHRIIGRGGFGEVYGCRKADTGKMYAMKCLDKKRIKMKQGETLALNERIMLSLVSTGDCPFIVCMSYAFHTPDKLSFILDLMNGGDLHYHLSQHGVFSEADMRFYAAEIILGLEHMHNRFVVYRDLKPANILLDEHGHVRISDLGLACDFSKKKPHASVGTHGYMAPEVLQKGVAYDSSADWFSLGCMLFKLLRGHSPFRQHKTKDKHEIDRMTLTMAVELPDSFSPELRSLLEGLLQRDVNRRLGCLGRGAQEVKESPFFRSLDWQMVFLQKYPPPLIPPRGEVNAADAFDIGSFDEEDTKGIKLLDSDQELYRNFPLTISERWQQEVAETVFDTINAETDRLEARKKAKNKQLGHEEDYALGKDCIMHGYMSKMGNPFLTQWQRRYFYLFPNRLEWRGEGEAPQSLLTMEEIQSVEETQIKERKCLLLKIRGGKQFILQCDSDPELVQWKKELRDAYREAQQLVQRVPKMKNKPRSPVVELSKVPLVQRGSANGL

[10] = biological target: Beta-2 adrenergic receptor (Homo sapiens) (UniProt P07550); experiment: agonist-induced loss of surface beta2AR – cell-based, FAP fluorogen, flow cytometry, validation set, pilot screen (AID 504459;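 active = percent response above 42, roughly 3 SD of non-fluorescent test compounds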;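 also: agonist-driven loss of surface beta2AR via internalization measured by FAP dye flow cytometry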); settings: Am2.2-beta2AR cells, at 10 µM, stronger effect = higher value
Sequence of Beta-2 adrenergic receptor (Homo sapiens) (P07550 whole entry, looked up): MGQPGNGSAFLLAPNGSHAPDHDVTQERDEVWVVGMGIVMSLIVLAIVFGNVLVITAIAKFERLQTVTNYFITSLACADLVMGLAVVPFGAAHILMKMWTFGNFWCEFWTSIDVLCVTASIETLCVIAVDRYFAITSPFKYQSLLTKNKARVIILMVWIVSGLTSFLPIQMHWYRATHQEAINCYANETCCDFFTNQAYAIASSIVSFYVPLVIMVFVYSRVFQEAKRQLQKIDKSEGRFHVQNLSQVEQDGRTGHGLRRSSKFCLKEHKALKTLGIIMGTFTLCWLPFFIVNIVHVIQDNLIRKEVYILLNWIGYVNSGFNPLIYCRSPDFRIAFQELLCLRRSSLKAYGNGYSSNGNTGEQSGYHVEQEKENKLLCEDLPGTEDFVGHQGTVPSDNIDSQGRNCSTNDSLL

[11] = biological target: AP-2 complex subunit beta (Homo sapiens) (UniProt P63010); experiment: beta-arrestin/AP2 interaction blockers – biochemical, validation set, GST-AP2 beads, flow cytometry, pilot screen (AID 504541;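 active = inhibition above 54%, about 3 SD of non-fluorescent compounds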;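 also: AP2 carries R879A mutation and is captured from E. coli lysate; bead-bound FITC arrestin peptide fluorescence measuring arrestin peptide binding to AP2; 0% = DMSO wells and 100% = excess unlabeled arrestin peptide control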); settings: FITC arrestin peptide, at 10 µM, stronger effect = higher value, AP2 beta2 appendage fragment, R879A mutant
Sequence of AP-2 complex subunit beta (Homo sapiens) (P63010 whole entry, looked up, the tested form may be a part, one chain of several): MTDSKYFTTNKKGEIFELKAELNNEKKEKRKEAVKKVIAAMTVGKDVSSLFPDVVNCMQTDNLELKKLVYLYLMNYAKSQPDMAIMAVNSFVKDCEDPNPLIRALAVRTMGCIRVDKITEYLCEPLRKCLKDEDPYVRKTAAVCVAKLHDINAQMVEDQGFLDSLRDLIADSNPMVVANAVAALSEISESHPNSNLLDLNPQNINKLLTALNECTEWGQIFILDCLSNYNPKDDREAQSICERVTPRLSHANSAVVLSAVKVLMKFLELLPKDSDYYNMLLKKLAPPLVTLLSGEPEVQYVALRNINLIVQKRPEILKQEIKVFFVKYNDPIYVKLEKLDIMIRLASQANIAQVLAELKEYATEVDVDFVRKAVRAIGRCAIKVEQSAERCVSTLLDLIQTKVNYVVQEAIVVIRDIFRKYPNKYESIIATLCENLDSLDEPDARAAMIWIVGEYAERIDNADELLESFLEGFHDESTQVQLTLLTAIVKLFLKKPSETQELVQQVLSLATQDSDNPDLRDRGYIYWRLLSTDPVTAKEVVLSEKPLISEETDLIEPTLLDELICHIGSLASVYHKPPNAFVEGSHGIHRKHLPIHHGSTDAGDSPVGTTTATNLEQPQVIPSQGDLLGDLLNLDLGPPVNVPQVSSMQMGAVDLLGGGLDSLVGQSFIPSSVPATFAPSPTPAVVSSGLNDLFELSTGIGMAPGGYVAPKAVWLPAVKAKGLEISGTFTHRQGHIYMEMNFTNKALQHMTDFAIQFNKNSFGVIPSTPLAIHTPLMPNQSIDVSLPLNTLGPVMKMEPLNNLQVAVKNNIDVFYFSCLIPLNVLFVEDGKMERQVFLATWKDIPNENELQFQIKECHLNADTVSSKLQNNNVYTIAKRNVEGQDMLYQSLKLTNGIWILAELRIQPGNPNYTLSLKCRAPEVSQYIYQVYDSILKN

[12] = cytosolic pH regulators acting via V-ATPase – S. cerevisiae, pHLuorin, HTS validation (AID 504600; in the data active = response above about 15%;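 also: plate controls were DMSO for no effect and reference compound for full effect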); settings: V-ATPase proton transport, at 10 µM, stronger effect = higher value
[13] = test system: anti-desmoglein-3 scFv antibody binding to human DSG3; experiment: blockers of pathogenic pemphigus antibody–desmoglein-3 binding – biochemical, validation compound set, bead-based, flow cytometry, pilot screen (AID 588368;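 active = binding below the plate cutoff, the plate median minus 3 SD, with a reading above zero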;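 also: signal is the median channel fluorescence of bead-bound GFP antibody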); settings: Protein G beads, DSG3-Fc, scFv-GFP binding, at 10 µM, stronger effect = lower value
[14] = Nile Red efflux blockade in pump-expressing yeast – validation compound set, multiplex, phenotypic, pilot screen (AID 588506;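 active = efflux inhibition above 0.42, the validation set average plus 4 SD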;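 also: Nile Red retained in cells so higher fluorescence means more efflux inhibition; 0 = negative control wells and 1 = enniatin B 25 µM full block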); settings: S. cerevisiae pump-expressing triplex, Nile Red efflux flow cytometry; at 10 µM; stronger effect = higher value; the pumps come from Candida albicans
[15] = biological target: ATP-binding cassette sub-family B member 6 (Homo sapiens) (UniProt Q9NP58); experiment: blockers of ABCB6-driven porphyrin uptake – K562-ABCB6 cells, flow cytometry, validation set, pilot screen (AID 588550;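 active = inhibition above the screen-wide mean plus 3 SD, about 51%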;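 also: 0% = DMSO wells and 100% = benzethonium chloride 70 µM positive control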); settings: K562-ABCB6 porphyrin accumulation, 1 h, at 10 µM, stronger effect = higher value
Sequence of ATP-binding cassette sub-family B member 6 (Homo sapiens) (Q9NP58 whole entry, looked up): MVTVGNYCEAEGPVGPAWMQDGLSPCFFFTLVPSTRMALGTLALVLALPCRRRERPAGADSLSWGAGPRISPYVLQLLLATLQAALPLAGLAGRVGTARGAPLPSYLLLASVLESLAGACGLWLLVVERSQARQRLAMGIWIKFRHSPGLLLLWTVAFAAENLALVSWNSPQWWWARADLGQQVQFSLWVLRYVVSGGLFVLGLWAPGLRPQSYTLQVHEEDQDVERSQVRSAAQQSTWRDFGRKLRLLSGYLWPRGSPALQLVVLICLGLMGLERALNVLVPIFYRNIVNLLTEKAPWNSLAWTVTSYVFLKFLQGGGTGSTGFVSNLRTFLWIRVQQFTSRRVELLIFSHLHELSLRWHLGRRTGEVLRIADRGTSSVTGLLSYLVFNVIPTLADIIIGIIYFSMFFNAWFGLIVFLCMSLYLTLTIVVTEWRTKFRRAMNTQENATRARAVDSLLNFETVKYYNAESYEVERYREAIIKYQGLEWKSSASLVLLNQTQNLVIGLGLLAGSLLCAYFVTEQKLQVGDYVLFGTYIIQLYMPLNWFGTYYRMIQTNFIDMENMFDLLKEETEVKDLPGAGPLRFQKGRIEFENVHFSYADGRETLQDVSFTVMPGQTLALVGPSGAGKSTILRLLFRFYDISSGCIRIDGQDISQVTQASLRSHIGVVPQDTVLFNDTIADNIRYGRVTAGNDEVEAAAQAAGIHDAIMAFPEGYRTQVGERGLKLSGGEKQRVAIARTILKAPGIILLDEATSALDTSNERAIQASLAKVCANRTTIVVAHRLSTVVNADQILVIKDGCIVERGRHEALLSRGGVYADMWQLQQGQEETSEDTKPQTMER

[16] = AML differentiation inducers, ER-HoxA9 marrow cells – cell-based, GFP/MAC1 double positive, flow cytometry, validation set, primary screen (AID 588685;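 active = differentiation response of at least 50%, scaled between solvent and reference control, from cells with both markers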;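 also: compound exposure lasts four days before antibody staining and flow analysis; 0% = DMSO wells and 100% = 5 µM fulvestrant positive control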); settings: stronger effect = higher value, normalized: vehicle 0, fulvestrant 100

| SMILES | percent of DMSO control GFP [1] | GFP response vs DMSO [2] | percent response of DMSO control [3] | GFP response vs DMSO [4] | GFP response, % of DMSO [5] | double positive events [6] [%] | vesicle binding response [6] | inhibition [7] | superoxide response (% of plate) [8] | aptamer binding inhibition [9] | response [10] | inhibition [11] | response [12] | binding (% of control) [13] | efflux inhibition (fraction of control) [14] | inhibition [15] | differentiation response [16] |
| --- | --- | --- | --- | --- | --- | --- | --- | --- | --- | --- | --- | --- | --- | --- | --- | --- | --- |
| COC(=O)c1ccccc1NC(=O)c1ccc(COc2ccc3c(c2)CCC3)cc1 | 99.6% (inactive) | 99.3% (inactive) | 90.8% (inactive) | 105% (inactive) | 94.8% (inactive) | 64.4 | 521% (inactive) | 7.85% (inactive) | 82.8% (inactive) | 5% (inactive) | -3.71% (inactive) | 0.16% (inactive) | -3.9% (inactive) | 98.9% (inactive) | 0.46 (active) | -3% (inactive) | 1.22% (inactive) |
| CC(C)=CCC/C(C)=C/CC/C(C)=N/O | 97.4% (inactive) | 115% (inactive) | 91% (inactive) | 108% (inactive) | 93.5% (inactive) | 59.7 | 199% (inactive) | 6.4% (inactive) | 97.4% (inactive) | 4% (inactive) | 3.47% (inactive) | -1.05% (inactive) | -1.49% (inactive) | 103% (inactive) | 0.08 (inactive) | -63% (inactive) | -2.4% (inactive) |
| O=C1Cc2ccccc2C(c2ccccc2)N1 (stereo not drawn) | 98.8% (inactive) | 108% (inactive) | 101% (inactive) | 90.1% (inactive) | 102% (inactive) | 64.9 | 449% (inactive) | -19.1% (inactive) | 112% (inactive) | -3% (inactive) | -4.45% (inactive) | 56.3% (active) | -7.51% (inactive) | 95.9% (inactive) | 0.11 (inactive) | 9% (inactive) | 53% (active) |
| CNCCCC1c2ccccc2C=Cc2ccccc21 | 96.1% (inactive) | 116% (inactive) | 108% (inactive) | 83.1% (inactive) | 97% (inactive) | 71.4 | 307% (inactive) | 8.4% (inactive) | 103% (inactive) | -3% (inactive) | 23.4% (inactive) | -2.69% (inactive) | 0.79% (inactive) | 101% (inactive) | 0.16 (inactive) | 9% (inactive) | -3.28% (inactive) |
| CCO/C([O-])=N/c1c[n+](N2CCOCC2)no1 | 99.8% (inactive) | 97.7% (inactive) | 103% (inactive) | 110% (inactive) | 106% (inactive) | 64.1 | 237% (inactive) | -18.5% (inactive) | 115% (inactive) | -1% (inactive) | 9.37% (inactive) | -14.8% (inactive) | 0.46% (inactive) | 100% (inactive) | 0 (inactive) | -4% (inactive) | -0.18% (inactive) |
| O=C(CC1(O)C(=O)Nc2ccccc21)c1ccccc1O (stereo not drawn) | 100% (inactive) | 104% (inactive) | 97.8% (inactive) | 103% (inactive) | 101% (inactive) | 61.5 | 195% (inactive) | -6.68% (inactive) | 102% (inactive) | 3% (inactive) | 5.92% (inactive) | -2.48% (inactive) | 17.1% (active) | 99.5% (inactive) | -0.04 (inactive) | 3% (inactive) | 12.9% (inactive) |
| CCCCOn1c(C)c(C(C)=O)c2c3no[n+]([O-])c3ccc21 | 101% (inactive) | 105% (inactive) | 97.7% (inactive) | 120% (inactive) | 99.4% (inactive) | 59.8 | 246% (inactive) | -12.7% (inactive) | 106% (inactive) | 0% (inactive) | 25.4% (inactive) | -10.5% (inactive) | 5.1% (inactive) | 94.3% (inactive) | -0.1 (inactive) | 7% (inactive) | 74.4% (active) |
| O=C(O)c1cccnc1Nc1cccc(C(F)(F)F)c1 | 95.9% (inactive) | 130% (inactive) | 110% (inactive) | 83.6% (inactive) | 93.3% (inactive) | 63.3 | 214% (inactive) | 7.43% (inactive) | 98.6% (inactive) | 6% (inactive) | 6.98% (inactive) | 47.1% (inactive) | -7.29% (inactive) | 102% (inactive) | 0.48 (active) | 15% (inactive) | 7.37% (inactive) |
| CC1=C/C(=N\N=C2\NC(=O)C(CC(=O)Nc3ccccc3F)S2)CC(C)(C)C1 (stereo not drawn) | 94.2% (inactive) | 125% (inactive) | 86% (inactive) | 83.1% (inactive) | 95.2% (inactive) | 58 | 104% (inactive) | 12.3% (inactive) | 96.1% (inactive) | 8% (inactive) | -1.66% (inactive) | -7.65% (inactive) | 1.96% (inactive) | 102% (inactive) | -0.2 (inactive) | 11% (inactive) | 4.09% (inactive) |
